Most compounds without a hit are left out; they make up all but 14% or so of the library.
Pf growth 96h: P. falciparum growth inhibition at 96 hours | P. falciparum luciferase reporter growth, 96 h | Potency, µM (series often up to 28.7 µM), for the others: at the highest dose activity change, negative = inhibition, usual class: inhibitors | actives 6.9% (n = 320,000) | AID 504834; also: potency is read from the fitted curve at half-maximal effect
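Two parasite generations (96 h, 37 C, 5% CO2) of compound exposure in infected erythrocytes (0.05% parasitemia, 2% hematocrit). Luciferase-reporter P. falciparum; decreased luminescence indicates inhibited growth, aimed at apicoplast-acting delayed death.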
Pf growth 48h: P. falciparum growth inhibition at 48 hours (one generation). P. falciparum luciferase growth in erythrocytes, 48 h. Potency, µM (top dose mostly 28.7 µM), for the others: top-dose activity change, negative = inhibition, usual class: inhibitors. actives 5.9% (n = 310,000); also: potency is read from the fitted curve at half-maximal effect
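Luciferase-expressing parasites in RBCs, 2% Hct / 0.1% parasitemia final; RPMI 1640 + 0.5% Albumax; 37 C, 5% CO2, one generation; luminescence read-out, lower signal = inhibition.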
MARV entry inh: inhibitors of Marburg virus binding or cell entry; Potency, µM (titrated, usually from 37.8 µM), inactives show top-dose activity change, negative = inhibition, actives largely listed as inhibitors; actives 1.8% (n = 300,000); Marburg virus pseudotyped entry inhibition, cell reporter; calls by dose curve; tested in HEK293 cells; also: potency is read from the fitted curve at half-maximal effect
HCMV antiviral: inhibitors of human cytomegalovirus | HFF cells, HCMV-luciferase reporter, 72 h; stronger effect = lower value | activity change, negative = inhibition, % at 57.5 µM | actives 4.5% (n = 410,000) | AID 1259415; in the data active = activity change below about -60%; inconclusive = no clear call, values can overlap the other calls; inactive = above about -39%
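Compounds were evaluated in HFFs infected with an HCMV luciferase reporter virus (MOI 1 PFU/cell). Luciferase in lysates collected 72 h post infection served as the replication measure.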
HCV inh: blocks hepatitis C virus; Huh7.5.1 HCVcc-Cre infection, luciferase reporter, 44 h; Potency, µM (doses to about 41.8 µM), for inactives: at the highest dose activity change, negative = inhibition, actives largely listed as inhibitors; actives 3.4% (n = 340,000); also: potency is read from the fitted curve at half-maximal effect
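1,000 cells/well; 4 h culture; + compound; + HCVcc-Cre (~0.5 moi); 44 h; luciferase substrate, RT 15 min; read 15 sec.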
Lassa entry inh: Lassa virus entry inhibition; actives 1.2% (n = 300,000); AID 540256; Potency, µM (titrated, usually from 37.9 µM), without a hit: at the top dose activity change, negative = inhibition, actives largely listed as inhibitors; Lassa virus pseudotype entry inhibition, cell reporter; calls by dose curve; tested in HEK293 cells; also: potency is read from the fitted curve at half-maximal effect; nearly all actives have a fitted effect of over 50% in size
Active calls of the source: *; ? = inconclusive; · = no result shown; ! = not active in a repeat; [ ] = remark or other dose. Unless noted, calls follow the shape of the dose curve; as a rule, active = well fitted inhibition curve with a large enough effect; inconclusive = small, poorly fitted or top-dose-only effect, or another doubt; inactive = no such curve, though single readings can be large or run the other way. % is scaled to controls: 0 for no effect and ±100 for the full control effect.

SMILES	Pf growth 96h	Pf growth 48h	MARV entry inh	HCMV antiviral	HCV inh	Lassa entry inh
CCOCC(=O)N1CCN(c2cccc(Cl)c2)CC1	53%	-8%	?	?	-1%	9%
Cc1ccc(CNC(=O)CSc2ncc3c(n2)-c2ccc(Cl)cc2N(Cc2ccccc2)S3(=O)=O)cc1	·	·	·	3	·	?
COC(=O)c1cc(NC(=O)c2cc(-c3ccccc3Cl)oc2C(F)(F)F)ccc1N1CCOCC1	?	?	·	-7	16µM*	·
OC(CNC1CCCC1)COc1ccccc1Br (stereo not drawn)	-97%	-102%	·	52	2%	·
O=C1[C@@H]2[C@H](ON(c3ccccc3)[C@H]2c2ccncc2)C(=O)N1c1ccc(Br)cc1	·	·	-21%	·	·	·
COc1ccc(CCNC(=O)C(=O)NCC2OCCCN2S(=O)(=O)c2cc(C)ccc2C)cc1 (stereo not drawn)	13µM*	?	-29%	-67*	?	-11%
CCOC(=O)c1cc(OC(=O)c2cccc(F)c2)n(-c2ccccc2)n1	·	·	?	8	·	-16%[46.1 µM]
CC(C)(C)C1CCC(CN2C(Nc3ccccc3)=NC[C@@H]2Cc2ccccc2)CC1 (stereo partly drawn)	·	·	·	-76*	?	·
CC(C)=CCCC1(C)C=Cc2c(c(C)cc3c2[nH]c2cc(O)ccc23)O1 (stereo not drawn)	-16%	10µM*	·	-104*	-22%	·
O=C(CSc1nnc(-c2ccc(Br)o2)n1Cc1ccccc1)c1ccccc1F	?	9.3µM*	-18%	-17	-16%	?
C/C(=N\NC(=O)c1ccc(F)cc1)c1ccccn1	28%	?	·	-98*	2.5µM*	·
CCC(=O)NC(c1ccc(N(C)C)cc1)c1c(O)ccc2ccccc12 (stereo not drawn)	?	?	-1%[46.1 µM]	-13	7%	11%[46.1 µM]
COc1cccc(C2CC(=O)N3CN(C4CCCCC4)CSC3=C2C#N)c1 (stereo not drawn)	·	·	-3%[46.1 µM]	6	·	14%[46.1 µM]
CC(OCC(O)CN(C)Cc1nc2ccccc2c(=O)[nH]1)c1ccc(Cl)cc1 (stereo not drawn)	?	?	·	-16	10µM*	·
COc1cccc(NC(=O)Cn2c(-c3nonc3N)nc3ccccc32)c1	·	·	1%[46.1 µM]	-2	·	0%[46.1 µM]
COc1cccc(/C=C/C(=O)OCC(=O)NCCCc2ccccc2)c1OC	·	·	·	5	12%	·
COc1cccc(C(NC(C)=O)c2nc(-c3ccoc3)cs2)c1 (stereo not drawn)	·	·	·	5	·	·
Oc1c(C(c2ccc(Cl)cc2)N2CCCC2)cc(Cl)c2cccnc12 (stereo not drawn)	1.9µM*	3.3µM*	·	?	?	·
C=C1CCN([C@H](C(=O)NCc2ccccc2)C(C)C)S(=O)(=O)c2ccccc21	12µM*	?	·	24	?	·
CCOC(=O)/C(=C\c1ccccc1)NC(=O)c1ccccc1	15%	-12%	·	-11	7%	·
CC(=O)Nc1ccc(S(=O)(=O)NNc2ccc([N+](=O)[O-])cc2)cc1	?	23%	·	10	-1%	·
Nc1nc(=O)n(C2OC(CO)C(O)C2O)cc1F (stereo not drawn)	·	·	·	-99*	·	·
O=C(Cc1c[nH]c2ccccc12)NNCc1ccc(N(CCCl)CCCl)cc1	·	·	1.6µM*	?	?	3.5µM*
COc1ccc(N/C=C/C(=O)c2sc(-c3ccccc3)nc2C)cc1	9%	9%	?	-61*	10µM*	?
COc1cc2cc(CNc3ccccc3)c(=O)n(CC(=O)Nc3cccc(Cl)c3C)c2cc1OC	·	·	·	40	·	14%[46.1 µM]
SMILES	Pf growth 96h	Pf growth 48h	MARV entry inh	HCMV antiviral	HCV inh	Lassa entry inh
c1ccc2c(c1)nc(N1CCCCCC1)c1ccccc12	-13%	?	?	-28	-23%	?
Cc1cc(NC(=O)CCS(=O)(=O)c2cc(Br)cc3c2N(C(=O)C2CC2)CC3)ccc1Br	·	·	27%[46.1 µM]	-5	·	-4%[46.1 µM]
Cc1ccccc1Nc1sc(C(=O)c2ccccc2)c(N)c1C(=O)NCc1ccc(Cl)cc1	·	·	·	?	·	-21%[46.1 µM]
Cc1cc(C)n(CC(O)Cn2c3ccccc3c3ccccc32)n1 (stereo not drawn)	·	10µM*	-19%	-3	?	0%
CC1=C(C(=O)Nc2ccccc2C(=O)NCc2ccccc2)SCCO1	?	?	4%[46.1 µM]	-31	-12%	-3%[46.1 µM]
COc1ccc(-n2cc(CNCC3CC(=O)N(C4CC4)C3)c(-c3ccccc3Cl)n2)cc1 (stereo not drawn)	-2%	?	11µM*	3	-6%	?
O=C(COC(=O)c1ccc2[nH]c3c(c2c1)CCCC3)Nc1ccccc1	17%	-3%	-15%	2	13µM*	?
COc1ccccc1CNC(=O)CN1C(=O)CCc2cc(S(=O)(=O)N3CCCCC3)ccc21	·	·	·	-24	·	4%[46.1 µM]
O=C(Nc1c2c(nn1-c1ccc(Cl)cc1)CS(=O)(=O)C2)c1ccccc1F	·	·	·	-8	·	24%[46.1 µM]
CCOc1ccccc1NC(=O)CSc1nnc(-c2ccco2)n1Cc1ccco1	?	?	-8%	-36	?	0%
CN(CC(O)COc1ccc(S(=O)(=O)N2CCOCC2)cc1)C1CCCCC1 (stereo not drawn)	-4%	5%	-2%	?	11%	1%
CCN1CCN(Cc2ccc(NC(=O)c3cc(NC(=O)N4CCNC4=O)cc(OC)c3)cc2C(F)(F)F)CC1	4.1µM*	5.2µM*	·	-68*!	?	·
O=C(NC(=S)Nc1ccc(N2CCCCC2)cc1)c1ccc2c(c1)OCCO2	73%	131%	5%	?	13%	?
Cc1ccc(Cl)cc1N1CCN(C(=O)C2CCN(Cc3nc(-c4ccc(Cl)cc4)oc3C)CC2)CC1	·	·	10%[46.1 µM]	1	·	?
COC(=O)/C(C#N)=C/c1c(N2CCN(c3ccccc3)CC2)nc2c(C)cccn2c1=O	?	9.3µM*	·	-16	?	·
Oc1ccccc1-c1nc2ccccc2nc1-c1ccccc1	?	15µM*	-11%	4	8%	-3%
Cc1nn(CC(=O)NCCCN2CC(C)CC(C)C2)c(=O)c2cccn12 (stereo not drawn)	10µM*	26%	?	-31	23%	28%[46.1 µM]
CCN(C(=O)Cn1cnc2c1c(=O)n(C)c(=O)n2C)c1ccccc1C	·	·	·	0	·	-14%[46.1 µM]
O=C(CSc1nnc(-c2ccncc2)n1-c1ccccc1)Nc1ccc(Br)cc1	·	·	·	12	·	22%[46.1 µM]
CCN1C(=NCCCOC(C)C)NC(c2ccccc2)C(C(=O)OC)=C1C (stereo not drawn)	·	·	-3%[14.2 µM]	·	·	?
CCc1nc2c(OCC(=O)c3ccc(F)cc3)cccn2c1N(C)C(=O)c1ccc(OC)cc1	·	·	·	-3	·	·
CCNc1nc(SCc2ccccc2)nc(N2CCOCC2)n1	2%[5.75 µM]	-18%	?	-16	5.6µM*	?

Source: PubChem BioAssay (National Center for Advancing Translational Sciences (NCATS))
